Results published in PubChem BioAssay.
A number with no mark means an inactive call. Activity calls are given as the source filed them.

Assay: plasmodial surface anion channel blockers, osmotic lysis – cell-based, P. falciparum Indochina, OD700, 1 h, primary screen (AID 1154)
Details: P. falciparum Indochina infected RBC osmotic lysis, higher = more signal, called active from +8 up or from −8 down
With `[N-]=[N+]=NCc1ccccc1C[C@@]1(C(=O)NCCN2CCOCC2)N=C(c2ccc(OCCCO)cc2)O[C@@H]1c1ccccc1` the z-score was 25.3 (active).
Compound `COC(=O)C1(CC(C)C)C=C2C(=C(C)C(=O)C2C)CN1` (stereo unspecified) has a z-score of 0.71.
Compound `COC(=O)C(CC#Cc1ccc2c(c1)[C@]1(C(=O)N2)[C@H](c2ccc(OCCO)cc2)N2[C@H](c3ccccc3)[C@H](c3ccccc3)OC(=O)[C@H]2[C@@H]1C(N)=O)C(=O)OC` has a z-score of 3.9.
In the case of `CCCN1C(=O)[C@@]2(c3ccc([N+](=O)[O-])cc3)CC(=O)N(C3CCCCC3)[C@@H]2c2ccc(CO)cc21`, the z-score is reported as -0.0987.
In the case of `C=CCNC(=O)[C@H]1[C@@H]2C(=O)O[C@@H](c3ccccc3)[C@@H](c3ccccc3)N2[C@@H](c2ccc(OCCO)cc2)[C@]12C(=O)N(C(=O)OCCOC)c1ccc(C#CCC(C(=O)OC)C(=O)OC)cc12`, the z-score is reported as 4.28.
`C=CCOC(=O)[C@H]1[C@@H]2C(=O)O[C@@H](c3ccccc3)[C@@H](c3ccccc3)N2[C@@H](c2ccc(OCCOC(=O)[C@H]3C[C@H]4C(=O)NCC(=O)N4[C@H]3c3ccc(O)cc3)cc2)[C@]12C(=O)Nc1ccccc12` gave a z-score of 2.42.
With `COc1ccc(C(=O)Nc2ccc(CN3C(=O)[C@@]4(O[C@@H](CC(=O)N(CCO)Cc5ccccc5)[C@H]([Si](C)(C)c5ccc(OC)cc5)[C@H]4C)c4ccccc43)cc2)cc1` the z-score was 16.6 (active).
In the case of `CCOC(=O)C1=CCC(c2ccncc2)N(S(=O)(=O)c2ccc(C)cc2)C1` (stereo unspecified), the z-score is reported as 4.24.
`O=C1O[C@H](c2ccccc2)[C@H](c2ccccc2)N2[C@H]1[C@@H](C(=O)O)[C@]1(C(=O)Nc3ccc(C#CC4(O)CCCCCC4)cc31)[C@H]2c1ccccc1OCCO` showed a z-score of -2.1.
`O=C1O[C@H](c2ccccc2)[C@H](c2ccccc2)N2[C@H]1[C@@H](C(=O)O)[C@]1(C(=O)Nc3ccccc31)[C@H]2c1ccc(OCCO)cc1` showed a z-score of 3.81.
In the case of `CCCCCCc1nc(-c2ccc(OC)nc2)c(C)c2c1[Si](C(C)C)(C(C)C)OC2`, the z-score is reported as 1.74.
For `COC(=O)Cn1c(C(=O)N(C)C)cc2c1C[C@H]1CN(C(=O)c3ccccc3)[C@@](Cc3ccccc3)(C(=O)OC)[C@@H]21`, the z-score was -0.424.
`COc1ccc([Si](C)(C)[C@H]2[C@H](CC(=O)N3CCC[C@H]3CO)O[C@@]3(C(=O)N(C)c4ccccc43)[C@@H]2C)cc1` showed a z-score of 0.577.
In the case of `C=CC[C@H](OC(=O)Nc1ccc(SC)cc1)c1ccc(O)c(F)c1`, the z-score is reported as 23.6 (active).
Compound `Cc1ccc(S(=O)(=O)N2[C@@H](c3ccccc3)C(C(=O)O)=CC[C@H]2c2ccc(F)cc2)cc1` has a z-score of 2.05.
In the case of `COC(=O)C(CC#Cc1ccc2c(c1)[C@]1(C(=O)N2)[C@H](C(N)=O)[C@H]2C(=O)O[C@H](c3ccccc3)[C@H](c3ccccc3)N2[C@@H]1c1ccccc1OCCO)C(=O)OC`, the z-score is reported as 14.2 (active).
In the case of `O=C1OC[C@@H](c2ccccc2)n2cc(/C=C/c3ccccc3)cc21`, the z-score is reported as 16.3 (active).
Compound `CN1C(=O)C2C(C1=O)C1C=C(CCCO)C2C(C2CC2)N1C` (stereo unspecified) has a z-score of -0.452.
In the case of `COC(=O)[C@@]1(Cc2ccc(F)cc2)[C@H]2c3cc(C(=O)N(C)C)n(Cc4cccc5ccccc45)c3C[C@H]2CN1C(=O)c1ccccc1`, the z-score is reported as 8.44 (active).
For `C[N+](C)(C)CCCC[C@@H]1NC(=O)[C@H]2C[C@@H](C(=O)O)[C@@H](c3ccc(O)cc3)N2C1=O`, the z-score was 3.34.
Compound `C=CCN1C(=O)[C@]2(O[C@H](CCO)[C@@H]([Si](C)(C)c3ccc(OC)cc3)[C@@H]2C)c2cc(N3C(=O)c4ccccc4Oc4ccccc43)ccc21` has a z-score of 6.17.
`COc1cc2c(cc1OC)CN(C(=O)[C@@H]1[C@H]3C(=O)O[C@H](c4ccccc4)[C@H](c4ccccc4)N3[C@H](c3ccc(O)cc3)[C@@]13C(=O)Nc1ccc(C#CC4=CCCCC4)cc13)CC2` gave a z-score of 1.18.
Compound `COc1ccc([Si](C)(C)[C@@H]2[C@@H](CC(=O)N3CCC[C@H]3CO)O[C@]3(C(=O)N(Cc4cccc(N5C(=O)c6cccc7cccc5c67)c4)c4ccccc43)[C@H]2C)cc1` has a z-score of 3.97.
With `O=C1O[C@@H](c2ccccc2)[C@@H](c2ccccc2)N2[C@@H](c3ccccc3OCCO)[C@]3(C(=O)Nc4ccc(C#CC5(O)CCCCCC5)cc43)[C@@H](C(=O)N3CCCCCCC3)[C@H]12` the z-score was 1.14.
With `COc1ccc(NN2C(C(O)c3ccccc3)C=CC3C(=O)N(C4CCCCC4)C(=O)C32)cc1` (stereo unspecified) the z-score was 11.8 (active).
`COC(=O)[C@@]1(Cc2ccc(F)cc2)[C@H]2c3cc(C(=O)N4CCCC4)n(C[C@H](O)CO)c3C[C@H]2CN1C(=O)c1ccccc1` gave a z-score of 1.41.
